Compound activity from PubChem BioAssay.
Tau fluor counter: Counterscreen qHTS for Inhibitors of Tau Fibril Formation, Fluorescence Polarization | tau K18 P301L Alexa594 fluorescence, heparin fibrillization | Potency, µM (doses to about 57.7 µM), inactives show top-dose activity change, negative = decrease | 280,000 tested, 0.93% active; also: potency is read from the fitted curve at half-maximal effect; nearly all actives have a fitted effect of over 55% in size
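Human tau K18 P301L (15 uM unlabeled, 0.24 uM Alexa 594-labeled) in 100 mM sodium acetate pH 7 with 20 uM heparin, 6 hr at 37 C. ThT 30 uM added, 1 hr ambient; Alexa 594 FP and total fluorescence read at 555/632 nm.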
FBPA coupling cs: qHTS Assay for Inhibitors of Fructose-1,6-bisphosphate Aldolase from Giardia Lamblia: Coupling assay counterscreen; coupling enzyme system counterscreen, AmpLite Red fluorescence; activity change, negative = inhibition, % at 58.2 µM, hits read low; 290,000 tested, 0.67% active; AID 2472, 2010; in the data active = activity change below about -30%
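Activity here indicates interference with the coupling reaction, not aldolase inhibition. Compounds at 57.5 uM final met coupling enzymes for 10 min at RT; substrate and AmpLite Red detection followed, with a 525/598 nm fluorescence read after 20 min.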
Sfp inh: qHTS Assay for Inhibitors of Bacillus subtilis Sfp phosphopantetheinyl transferase (PPTase). 4'-phosphopantetheinyl transferase ffp (Bacillus subtilis), Q9F4F7. Biochemical Sfp PPTase activity, qHTS. Potency, µM, for the others: largest response in the series, negative = inhibition, hits mostly inhibitors. 310,000 tested, 3.5% active. AID 1490, 2009;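 also: the enzyme is Sfp with the accession as filed and its product quenches rhodamine fluorescence; potency is read from the fitted curve at half-maximal effect; 0% = enzyme reaction without inhibitor and -100% = no enzyme wells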
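With Hepes-Na pH 7.6 buffer containing 10 mM MgCl2, Sfp (15 nM) modified BHQ-2-YbbR (12.5 uM) using rhodamine-CoA (5 uM). Two reads 30 minutes apart at 525/598 nm yielded each well's rate.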
Tau fibril FP: qHTS for Inhibitors of Tau Fibril Formation, Fluorescence Polarization. 280,000 tested, 0.39% active. K18 P301L tau heparin fibrillization, Alexa594 FP, 6 h. Potency, µM (series often up to 57.7 µM), inactives show at the highest dose activity, negative = inhibition, most hits filed as inhibitors. Microtubule-associated protein tau (Homo sapiens), P10636; also: potency is read from the fitted curve at half-maximal effect; nearly all actives have a fitted effect of over 55% in size
Target sequence (P10636 561-689 P618L limits assumed): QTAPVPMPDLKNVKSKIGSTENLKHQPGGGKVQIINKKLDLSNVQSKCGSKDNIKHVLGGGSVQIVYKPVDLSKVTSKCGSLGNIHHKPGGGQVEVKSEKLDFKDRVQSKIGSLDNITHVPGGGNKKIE
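Steps: dispense K18 P301L tau (15 uM plus 0.24 uM Alexa 594 tracer, final) in pH 7 sodium acetate; add compound; add heparin (20 uM final); incubate 6 hr, 37 C; add ThT (30 uM final); after 1 hr ambient, read FP.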
Tau fibril ThT: qHTS for Inhibitors of Tau Fibril Formation, Thioflavin T Binding. recombinant tau K18 P301L, heparin-induced fibrillization, ThT fluorescence. Potency, µM (highest dose often 57.4 µM), without a hit: at the top dose activity, negative = inhibition, hits mostly inhibitors. 270,000 tested, 2.1% active. AID 1460, 2008; also: potency is read from the fitted curve at half-maximal effect; nearly all actives have a fitted effect of over 55% in size
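Using a mix of unlabeled (15 uM) and Alexa 594-labeled (0.24 uM) tau K18 P301L, heparin-triggered fibrillization over 6 hr at 37 C was scored by ThT fluorescence.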
Starred values were filed as active, the others as inactive; ? = inconclusive; nt = no result given; [ ] = remark or other dose. An excerpt weighted towards active compounds, which were near 5.2% of everything screened. Unless noted, calls follow the shape of the dose curve; as a rule, active = well fitted curve in the direction sought with a large enough effect; inconclusive = small, poorly fitted or top-dose-only effect, or another doubt; inactive = no such curve, though single readings can be large; an effect the other way counts as inactive or inconclusive. Unless noted, % is scaled to controls: 0 for no effect and ±100 for the full control effect.

SMILES	Tau fluor counter	FBPA coupling cs	Sfp inh	Tau fibril FP	Tau fibril ThT
COCC(C)N1C(=O)Cc2c1nc(N)c1c(N)nc(N3CCN(c4ccccc4F)CC3)c(C#N)c21 (centres undefined)	?	-8	-3%	?	25µM*
CCOc1cc(C2c3c(-c4cc(C)ccc4O)n[nH]c3C(=O)N2CCCOC(C)C)ccc1O (centres undefined)	?	nt	nt	4%	?
COC(=O)c1ccccc1NC(=O)Cn1c(=O)n(-c2ccc(C)cc2)c(=O)c2ccccc21	-17%	nt	nt	4%	-11%
O=C(NC1CCCCC1)C(c1ccncc1)N(Cc1ccc2c(c1)OCO2)C(=O)c1cnsn1 (centres undefined)	-5%	-46*	-1%	-14%	5%
CN1CCN(c2ncc3nc(-c4cc(F)cc(F)c4)c(=O)n(CCC#N)c3n2)CC1	nt	4	-29%	nt	nt
Cn1c(=S)[nH]c2ccccc21	-9%	0	-3%	-12%	-15%
Cn1nnc(NC(=S)NC(=O)c2cccc3c(Br)cccc23)n1	nt	-1	?	nt	nt
CN(C)CCCN(C(=O)c1ccc(S(=O)(=O)N2CCc3ccccc3C2)cc1)c1nc2c(F)cccc2s1	nt	-1	4%	nt	nt
COc1ccc(N2C(=O)CC(Nc3ccc(N4CCOCC4)cc3)C2=O)c(OC)c1 (centres undefined)	-21%	-8	?	0%	?
COc1ccc(N2CCN(CC(=O)Nc3cc(C)on3)CC2)cc1	-1%	0	50µM*	3%	-11%
COc1ccc(N2CCN(c3ccnc4cc(Cl)ccc34)CC2)cc1	nt	0	56µM*	nt	nt
O=C(Cn1c(=O)n(Cc2nc(-c3ccccc3)no2)c(=O)c2cc3c(cc21)OCO3)Nc1ccccc1	-27%	nt	nt	28µM*	16%
O=C(/C=C/c1c[nH]c2ccccc12)c1cccc2ccccc12	6.3µM*[quencher]	-12	?	?	?
Cc1ccc(OCCn2c(=S)[nH]c3c(N)ncnc32)cc1	-21%	1	-57%	9%	-9%
Cc1oc2c(c1C(=O)N1CCC(C)CC1)C(=O)c1ccccc1C2=O	-17%	-46*	-22%	0%	-11%
COc1cc2c(-c3ccccc3Cl)nc3c(c(C)nn3-c3ccccc3)c2cc1OC	-23%	nt	nt	?	4%
O=C(Nc1nc(=O)c2ccccc2s1)c1ccc(Cl)cc1	-5%	2	25µM*	?	-6%
Oc1cc(OCc2ccccc2)ccc1-c1[nH]ncc1-c1ccccc1	10µM*[quencher]	-7	13%	25µM*	-13%
CN1CCN(S(=O)(=O)c2ccc(NC(=O)c3ccccc3Cl)cc2)CC1	nt	2	12%	nt	nt
O=C1C(=O)N(CCCN2CCOCC2)C(c2ccc(F)cc2)/C1=C(/O)c1ccccc1 (centres undefined)	nt	5	4%	nt	nt
CCS(=O)(=O)C1=NN2C(=N)/C(=C\c3ccc(SCc4ccco4)o3)C(=O)N=C2S1	?	5	20µM*	-21%	14µM*
COc1ccc2c(C)c(CCC(=O)NCc3ccccc3OC)c(=O)oc2c1	-1%	nt	nt	-2%	6%
COc1ccc(C(=O)NNc2ncnc3c2cnn3-c2ccc(C)c(Cl)c2)cc1	7%	nt	nt	-8%	4%
O=C(CC(=O)c1cc(Cl)ccc1O)c1ccccc1	-27%	-2	-62%	-15%	?
CCOc1ccc(C(=O)Oc2ccc(NC(C)=O)cc2)cc1	2%	4	4%	4%	-10%
SMILES	Tau fluor counter	FBPA coupling cs	Sfp inh	Tau fibril FP	Tau fibril ThT
Cc1[nH][nH]c(=O)c1C(c1c(C)[nH][nH]c1=O)c1cn(Cc2ccc(F)cc2)c2ccccc12	-25%	-47*	-15%	?	8.9µM*
O=c1cc2c(=O)oc3cc(O)c(O)oc3c2c(O)c1O	-29%	-12	5µM*	?	4.5µM*
Cc1ccc(C)c(NC(=O)CN2C(=O)C3(SCC(=O)N3c3ccc(C)c(C)c3)c3ccccc32)c1 (centres undefined)	-13%	nt	nt	-6%	-6%
COc1ccc2nc(SCC(=O)NC3CCCC3)c(C)cc2c1	nt	4	14%	nt	nt
O=C(CCCN1C(=O)CCC1=O)Nc1ccccc1F	-16%	-1	79µM*	-14%	?
O=C(Nc1sc2c(c1C(=O)NCc1ccco1)CCCC2)c1ccc2c(c1)OCO2	-25%	-4	45µM*	0%	-20%
CSc1ccccc1NC(=O)C(=O)c1c[nH]c2ccccc12	?	-3	8%	10µM*	-1%
O=C1/C(=C/c2ccco2)SC(=S)N1CCC(=O)N1CCCCC1CCO (centres undefined)	nt	nt	50µM*	nt	nt
Oc1c(Cl)cc(Cl)c2cccnc12	-21%	-21	-21%	-18%	?
O=C(O)c1ccc2nc(-c3cc4cc(Cl)ccc4oc3=O)[nH]c2c1	-13%	nt	nt	3%	?
O=C(c1ccccc1)N1CCC(=O)N1c1ccccc1	-12%	2	-4%	12%	-7%
O=C(N=Nc1c(O)[nH]c2ccccc12)c1cc(-c2ccc(F)cc2)n[nH]1	-16%	1	-10%	-3%	2.2µM*
C(=N\Nc1nn2cnnc2c2ccccc12)/c1ccco1	-22%	-4	50µM*	-4%	?
CCOc1ccccc1C(=O)Nc1c[nH]c(=O)[nH]c1=O	nt	-33*	17%	nt	nt
Cc1ccc2c(c1)Sc1c(ccc3ccccc13)N2	14µM*[quencher]	-20	-13%	0%	3.2µM*
COc1ccc(CCNC(=O)c2cc3c(=O)n(C)c4cc(Cl)ccc4c3s2)cc1OC	-5%	nt	nt	-3%	-8%
CCCOc1ccc(CNC(=O)c2[nH]c3cc(OC)ccc3c2Sc2ccccc2)cc1	-12%	nt	nt	0%	-2%
C=CCn1c(O)c(/C=C2\C=NN=C2c2ccccc2)sc1=S	?	1	-16%	?	?
O=C(O)CCc1ccc(-c2cccs2)n1CCC(=O)O	-13%	-1	7.9µM*	-11%	?
Nc1cccc2c1C(=O)N(C(=O)/C=C/c1ccc(F)cc1)C2=O	-15%	-2	-21%	?	25µM*
